High-throughput results deposited in PubChem BioAssay by National Center for Advancing Translational Sciences (NCATS).
PLK1 PBD inh = blocks phosphopeptide binding to human PLK1 polo-box domain; P53350; Potency, µM, usual class: inhibitors; 360,000 compounds, 2.8% hits; Plk1 PBD binding of FITC phosphopeptide, fluorescence polarization; note: series mostly up to about 57 µM; nearly all actives have a fitted effect of over 65% in size
Target sequence (P53350 whole entry, looked up, the tested form may be a part): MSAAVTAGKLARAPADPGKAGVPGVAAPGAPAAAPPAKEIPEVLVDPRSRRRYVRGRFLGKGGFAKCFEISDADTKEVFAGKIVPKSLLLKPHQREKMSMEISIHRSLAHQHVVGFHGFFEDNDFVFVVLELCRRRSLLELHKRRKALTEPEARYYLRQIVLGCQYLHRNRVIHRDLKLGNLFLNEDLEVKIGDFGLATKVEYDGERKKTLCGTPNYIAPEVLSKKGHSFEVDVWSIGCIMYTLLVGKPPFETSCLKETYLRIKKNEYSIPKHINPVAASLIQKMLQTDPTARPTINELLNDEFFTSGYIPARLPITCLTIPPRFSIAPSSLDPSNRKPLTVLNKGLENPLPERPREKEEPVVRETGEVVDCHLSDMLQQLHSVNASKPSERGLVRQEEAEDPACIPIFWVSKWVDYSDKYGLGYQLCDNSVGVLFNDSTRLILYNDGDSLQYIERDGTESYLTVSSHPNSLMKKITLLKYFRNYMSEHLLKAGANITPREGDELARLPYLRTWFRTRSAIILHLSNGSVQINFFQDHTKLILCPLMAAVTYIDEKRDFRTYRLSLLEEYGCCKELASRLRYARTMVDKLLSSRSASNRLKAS
BAZ2B inh = inhibitors of human BAZ2B bromodomain; Potency, µM (titrated, usually from 114 µM), actives largely listed as inhibitors; AlphaScreen BAZ2B-H3K14Ac peptide displacement; 360,000 compounds, 4.4% hits; note: nearly all actives have a fitted effect of over 60% in size
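Compounds, titrated to a top concentration of 110 uM, were incubated 30 min at room temperature with preformed BAZ2B/acetyl-K14 H3 peptide complex (50 nM each). Proximity signal was measured by AlphaScreen after 20 min with beads.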
G9a block = inhibitors of human histone lysine methyltransferase G9a | Q96KQ7 | G9a H3K9 monomethylation, AlphaScreen, 2 h | Potency, µM (series often up to 102 µM), actives largely listed as inhibitors | 350,000 compounds, 8.8% hits | AID 504332; note: nearly all actives have a fitted effect of over 75% in size
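Chemiluminescent proximity detection of H3K9 monomethylation, read after 10 min bead incubation in the dark. Reaction: 20 nM G9a, 500 nM biotin-H3K9 peptide, 20 uM SAM cofactor, 2 h, room temperature, following 15 min enzyme-compound preincubation.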
HP1b binding inh = blocks HP1-beta chromodomain binding to methylated histone tails; P83916; AlphaScreen HP1-beta / biotin-H3K9me3 peptide binding; Potency, µM (series often up to 114 µM), usual class: inhibitors; 390,000 compounds, 0.56% hits; note: nearly all actives have a fitted effect of over 70% in size
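AlphaScreen: HP1-beta (50 nM) preformed 30 min with biotin-H3(1-18)K9me3 peptide (50 nM) in PBS pH 7.4, 0.01% Tween-20. Compound added for 30 min at RT, then streptavidin donor/nickel chelate acceptor beads (10 ug/mL) for 30 min.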
JMJD2A Tudor = blocks the human JMJD2A Tudor domain; Potency, µM (doses to about 114 µM), actives largely listed as inhibitors; AlphaScreen JMJD2A-Tudor / H3K4me3 peptide binding; 390,000 compounds, 4.4% hits; note: nearly all actives have a fitted effect of over 50% in size
12-LOX inh = blocks human arachidonate 12S-lipoxygenase; purified 12hLO, xylenol orange hydroperoxide absorbance; Potency, µM (titrated, usually from 108 µM), most hits filed as inhibitors; 580,000 compounds, 1.1% hits; AID 1671190; P18054
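Hydroperoxide product was detected by ferrous iron/xylenol orange as the 573 to 405 nm absorbance ratio. Arachidonic acid at 40 uM (final) was turned over for 30 min at room temperature by 150 nM human 12hLO, pH 7.0 Hepes buffer, after 15 min compound preincubation.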
Numbers stand for hits; i = inactive; ? = inconclusive; nt = not tested or not shown; ! = a repeat was not active; [ ] = remark or other dose. Rows were chosen to be rich in hits. Some 9% of all compounds tested hit in one or more screens of this group. Calls come from the whole dose curve; as a rule, active = well fitted curve in the direction sought with a large enough effect; inconclusive = small, poorly fitted or top-dose-only effect, or another doubt; inactive = no such curve, though single readings can be large; an effect the other way counts as inactive or inconclusive.

SMILES	PLK1 PBD inh	BAZ2B inh	G9a block	HP1b binding inh	JMJD2A Tudor	12-LOX inh
S=c1[nH]nc2sc3ccccc3n12	i	nt	nt	i	1.1µM	i
C=CCOc1c(Br)cc(/C=C2/C(=O)ON=C2C)cc1OC	4.7µM	?	32µM	i	20µM	16µM
Cc1coc2c1c(C)cc1oc(=O)c(CC(=O)NCC(=O)NCC(=O)O)c(C)c12	i	i	i	i	i	i
Cc1ccc(-c2c[n+](CC(=O)c3ccc(Br)cc3)c3n2CCCCC3)cc1	i	?	45µM	i	i	i
COc1cccc(CNC(=O)c2c[nH]n3c(=O)c(Cl)c(C)nc23)c1	?	i	45µM	i	i	i
COc1ccc(OC)c(NC(=O)c2cccc3c2C(=O)N(C2CCCCC2)C3)c1	i	?	?	i	?	?
Cc1nc2cc(-c3cccs3)nn2c(NCC(C)(C)CN(C)C)c1C	i	i	50µM	i	i	i
CCOc1ccc(/C=C\c2nc(O)c([N+](=O)[O-])c(=O)[nH]2)cc1OCC	i	i	?	i	i	i
O=C(NCc1n[nH]c(=S)n1-c1ccc(Cl)c(Cl)c1)c1ccco1	i	i	i[12.7 µM]	i	50µM	?
O=C(N/N=C/c1ccncc1)NC12CC3CC(CC(C3)C1)C2	i	i	?	i	i	i
COC(=O)c1cc(C)c(C)cc1NC1OC(CO)C(O)C1O (configuration not stated)	i	nt	nt	i	i	?
NNc1ccc(Cc2ccc(Cl)cc2Cl)nn1	i	2.8µM	i	i	28µM	?
Cc1cc([N+](=O)[O-])nn1CC(=O)Nc1nc2ccccc2s1	i	i	?	i	i	i
O=c1cc(CSc2nnnn2-c2ccccc2)[nH]n1-c1ccc(Cl)cc1	nt	nt	nt	nt	nt	40µM
COc1ccc(NC(=O)Cc2nnc(SCC(=O)c3ccc(F)cc3)n2C)cc1	i	i	i	i	i	i
CC1CN(S(=O)(=O)c2ccc(C(=O)Nc3nnc(-c4ccco4)o3)cc2)CC(C)O1 (configuration not stated)	i	?	?	i	i	i
COC(=O)/C(=N/Nc1ccc(C)cc1)N1CCCc2ccccc21	i	?	45µM	i	?	?
Cc1cccc(COC[C@H](Cc2ccccc2)N2CCN(C(=O)c3ccc(C(F)(F)F)cc3)CCC2=O)c1	i	nt	nt	nt	nt	?
Cc1cc(=O)[nH]c(N/N=C/C2=C(N3CCOCC3)C(=C\c3ccc(Cl)cc3)/CC2)n1	?	i	7.94µM	i	i	?
COc1ccc(N2CCN(C(=O)c3cccc(S(=O)(=O)N4CCc5ccccc54)c3)CC2)cc1	i	nt	nt	?	40µM	i
Cc1ccc(-c2nn(-c3ccccc3)cc2C2CC(c3cccs3)=NN2C(=O)CCCC(=O)O)cc1 (configuration not stated)	i	79µM	?	i	71µM	?
COc1ccc(C2C=C(c3ccccc3)Nc3nc(NC(C)=O)nn32)cc1 (configuration not stated)	nt	50.1µM!	?	i	i	?
O=C(Nc1ccc2ccccc2n1)c1ccccc1Cl	i	i	i[2.33 µM]	i	i	i
O=c1cc(CSc2nnnn2-c2ccccc2)[nH]c2[nH]n(-c3ccccc3)c(=O)c12	i	?	?	i	89µM	i
COc1ccc(S(=O)(=O)N2CCCCCC2)cc1C(=O)N(C)Cc1ccc(Cl)cc1Cl	i	i	?	i	i	i
SMILES	PLK1 PBD inh	BAZ2B inh	G9a block	HP1b binding inh	JMJD2A Tudor	12-LOX inh
O=C(Oc1c(Br)cc([N+](=O)[O-])cc1Br)c1cccnc1	19µM	?	?	i	?	i
Cc1ccc(S(=O)(=O)N2CCOCC2)c(C)c1-n1cnnn1	i	i	i	i	i	i
COc1cc(C2C(=O)N(C3CCCC3)CC(=O)N2Cc2ccco2)ccc1OC(C)C (configuration not stated)	i	i	79µM	i	i	i
Cc1ncc2c(n1)CCCN(CC(=O)NCC1CC1)C2=O	nt	nt	nt	nt	nt	i
Cc1ccc(C(=O)OCC(=O)c2c(N)n(C)c(=O)n(C)c2=O)cc1S(=O)(=O)N1CCOCC1	i	i	i	i	i	i
CCOC(=O)c1ccc(CC(=O)c2oc3cc(O)ccc3c2C)o1	i	?	?	i	?	16µM
NC(=O)c1cc(Cc2ccccc2)sc1NC(=O)c1ccco1	17µM	i	?	i	i	?
O=C1CN(C(=O)COC(=O)c2cccs2)c2ccccc2N1	i	i	i[2.33 µM]	i	i	i
CCN1C(=O)/C(=C/c2ccc(N3CCCC3)cc2)NC1=S	i	25µM	3.2µM	?	?	?
O=C(Nc1ccc(F)cc1)N1CCC(c2nc3c(nnn3Cc3cccc(Cl)c3)c(=O)[nH]2)CC1	i	i	i	i	i	i
N#Cc1c(NC(=O)c2ccc(Cn3cc(Br)cn3)o2)sc2c1CCCCC2	i	i	i	i	i	i
CCc1n[nH]c(=S)n1/N=C/c1ccccc1OCc1ccc(Cl)cc1	i	i	nt	i	i	i
CN(C)S(=O)(=O)N1CCC(Oc2ccc(C(=O)N3CCCCCCC3)cc2)CC1	i	56µM	?	i	i	i
CCN(C(=O)CSc1nnc(-c2ccc(C)cc2)n1N)c1c(N)n(Cc2ccccc2)c(=O)[nH]c1=O	i	i	?	i	i	i
CCOc1ccc(C(=O)Nc2cccc(C)n2)cc1	?	i	50µM	i	i[11.4 µM]	?
Cc1cccc(N=C2CSC(=O)N2)c1	i	i	i	i	i	i
CSc1nnc([C@H](C)NC(=O)OC(C)(C)C)o1	i	i	i	i	i	i
Cc1[nH][nH]c(=O)c1C(c1ccc(-c2ccccc2C(=O)O)o1)c1c(C)[nH][nH]c1=O	?	35.5µM	3.55µM	i	89.1µM	?
CC1=NN(Cc2ccccc2)C(=O)/C1=C\c1ccc(N(C)C)cc1	i	10µM	11µM	?	?	i
CCn1c(=O)c(=O)[nH]c2cc(C(=O)NC3CCCC3)ccc21	30µM	i	i	i	13µM	?
O=C(Cc1ccc([N+](=O)[O-])cc1)Nc1ccc2c(c1)OCO2	i	i	i	i	i	i
COC1CCOC2(CCN(C(=O)Cc3c(C)noc3C)CC2)C1 (configuration not stated)	nt	nt	nt	nt	nt	i
CCOC(=O)C1CCCN(C(=O)c2cccc(S(=O)(=O)N3CC(C)OC(C)C3)c2)C1 (configuration not stated)	i	i	i	i	i	i
CCNc1nc(NCC)nc(ON=C(C)C)n1	nt	i	i	nt	nt	nt
O=C(CSc1nc2ncc(Br)cc2[nH]1)c1cccc([N+](=O)[O-])c1	i	i	45µM	i	i	i
Cc1ccc2nc(C)c(C(=O)N3CCC(CN(C)C(C)C)CC3)cc2c1	nt	nt	nt	nt	nt	i
CCOc1ccccc1/C=N/n1c(COc2ccccc2)n[nH]c1=S	?	?	14µM	i	?	?
COc1ccnc(CSC(N)=Nc2cccc(C(F)(F)F)c2)c1	i	35µM	45µM	?	20µM	i
